Nrf2 activator = activates Nrf2 signaling. AREc32 ARE-luciferase reporter (MCF7-derived line), luminescence, 24 h. Potency, µM (top dose mostly 46.1 µM), actives largely listed as activators. 410,000 compounds, 0.31% hits. AID 624171; note: nearly all actives have a fitted effect of over 65% in size
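AREc32_Fluc, 1000 cells/well, OPTI-MEM + 5% FBS, o/n 37 deg C 5% CO2; 23 nL cpd by pin tool, 24 hr; Steady-Glo 30 min RT, luminescence.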
A549 tox = kills or reduces viability of A549 cells in Nrf2 counter-screen; Potency, µM (titrated, usually from 46 µM), actives largely listed as inhibitors; A549 ARE-Fluc cells, CellTiter-Fluor viability, 18-24 h; 390,000 compounds, 0.16% hits; AID 504648
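Cytotoxicity counterscreen: CellTiter-Fluor fluorescence was measured in A549 ARE_Fluc cells after 18-24 h of compound exposure in a concentration series. The subsequent BugLite luminescent read reports ARE-luciferase activity.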
Nrf2 inh = inhibitors of Nrf2 signaling. A549 ARE-Fluc reporter, luciferase luminescence, 18-24 h. AID 504444. 360,000 compounds, 2.1% hits. Potency, µM (highest dose often 46 µM), usual class: inhibitors; note: nearly all actives have a fitted effect of over 60% in size
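Quantitative HTS in A549 cells stably bearing an antioxidant response element-firefly luciferase construct. Inhibition of Nrf2-driven transcription was scored by luminescence after 18-24 h of compound exposure at 37 °C.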
TGFb SMAD3 inh = inhibitors of TGF-b signaling; HepG2 CAGA-GFP TGF-b/SMAD3 reporter, GFP fluorescence, 18 h; TGF-beta stimulated, 500 pg/mL final; Potency, µM (doses to about 46.1 µM), most hits filed as inhibitors; 410,000 compounds, 1.2% hits; AID 588855; note: nearly all actives have a fitted effect of over 65% in size
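Inhibition of TGF-beta-driven CAGA-GFP reporter expression in HEPG2 cells is measured by cellular GFP fluorescence after 18 h stimulation with 500 pg/mL recombinant TGF-beta in 1% FBS medium at 37 degrees C.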
HepG2 tox-1 = kills HepG2 cells in TGF-b inhibitor counter-screen; Potency, µM (highest dose often 46.1 µM), most hits filed as cytotoxic; 410,000 compounds, 0.76% hits; HepG2 CAGA-GFP viability, ATP luminescence, 18 h
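CellTiter-Glo luminescence gave cytotoxicity after 18 hours at 37 degrees C. The cells were HepG2 CAGA-GFP in 1% FBS DMEM, stimulated with 500 pg/mL TGF-beta after compound addition. %Activity was normalised to no-cell wells (complete cell-killing) and DMSO (no toxicity), and curves were fitted and classified.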
TGFb CAGA inh = TGF-b pathway inhibition, cherry-pick retest | shares compounds with TGFb SMAD3 inh | HepG2 CAGA-GFP TGF-b reporter, GFP fluorescence, 18 h; cells stimulated with TGF-beta, 500 pg/mL | Potency, µM (series often up to 46.1 µM), usual class: inhibitors | 1,600 compounds, 63% hits; note: nearly all actives have a fitted effect of over 65% in size
HepG2 tox-2 = counter-screen for TGF-b inhibitors: cytotoxicity in HepG2 cells; Potency, µM (highest dose often 46.1 µM), most hits filed as inhibitors; shares compounds with TGFb SMAD3 inh; 1,600 compounds, 27% hits; HepG2 CAGA-GFP viability, ATP luminescence, 18 h; cells stimulated with TGF-beta, 500 pg/mL; note: nearly all actives have a fitted effect of over 70% in size
CCL64 TGFb inh = orthogonal confirmation of TGF-b inhibitors in CCL64 cells. shares compounds with TGFb SMAD3 inh. CCL64 CAGA-GFP reporter, TGF-b stimulated, GFP fluorescence, 18 h. Potency, µM (top dose mostly 46.1 µM), usual class: inhibitors. 1,600 compounds, 41% hits. AID 720536; note: nearly all actives have a fitted effect of over 65% in size
TGFb COP inh = validation of TGF-b inhibitors in HepG2 COP promoter reporter; shares compounds with TGFb SMAD3 inh; HepG2 COP-GFP TGF-b reporter, GFP fluorescence, 18 h; cells stimulated by added recombinant TGF-beta; Potency, µM (doses to about 46.1 µM), most hits filed as inhibitors; 1,600 compounds, 3% hits; AID 720537; note: nearly all actives have a fitted effect of over 70% in size
Hits are given with their value; – = inactive; ? = inconclusive; · = no result given; [ ] = dose if it differs, or a comment. Rows were chosen to be rich in hits. Some 3.6% of all compounds tested hit in one or more screens of this group. Calls come from the whole dose curve; as a rule, active = well fitted curve in the direction sought with a large enough effect; inconclusive = small, poorly fitted or top-dose-only effect, or another doubt; inactive = no such curve, though single readings can be large; an effect the other way counts as inactive or inconclusive.

SMILES | Nrf2 activator | A549 tox | Nrf2 inh | TGFb SMAD3 inh | HepG2 tox-1 | TGFb CAGA inh | HepG2 tox-2 | CCL64 TGFb inh | TGFb COP inh
O=C(CSc1nc2ccccc2c(=O)n1Cc1ccc(F)cc1)NCc1cccs1 | – | – | ? | – | – | · | · | · | ·
COc1ccccc1N1CCN(C(=O)c2ccc3c(Cl)c4c(nc3c2)CCCC4)CC1 | – | – | – | 11µM | – | 6.5µM | ? | 18µM | –
CC(=O)Nc1ccc2nc(NC(=O)c3ccc([N+](=O)[O-])o3)sc2c1 | ? | ? | ? | 5µM | – | 1.8µM | 21µM | ? | –
O=C(CNC(=O)c1ccco1)Nc1ccc(Br)cc1 | – | – | ? | – | – | · | · | · | ·
Cc1ccccc1/C=C/C(=O)c1ccc([N+](=O)[O-])o1 | ? | – | ? | 3.2µM | – | 3.3µM | 6.5µM | 4.1µM | ?
Cc1ccc(OCCNC(=O)[C@H]2O[C@@H](n3cnc4c(N)ncnc43)[C@H](O)[C@@H]2O)cc1C | – | · | · | ? | – | ? | – | – | –
ON=C1c2ccccc2-c2ccc(F)cc21 | – | – | – | 1.6µM | – | 9.2µM | ? | – | –
CCc1ccc(NC(=O)COc2ccc(/C=C(/C#N)c3nc4ccccc4[nH]3)cc2OC)cc1 | – | ? | ? | 2.24µM | – | ? | ? | – | –
O=C(c1ccc(CSc2nc3ccncc3n2Cc2cccc(F)c2)cc1)N1CCCCCC1 | – | – | ? | ? | – | · | · | · | ·
O=C(CSc1n[nH]c(-c2ccccc2)n1)NC(=O)NCc1ccco1 | – | – | – | – | – | · | · | · | ·
CCN1CCN(c2ccc(S(=O)(=O)N3CCCCC3)cc2NC(=O)c2ccc([N+](=O)[O-])o2)CC1 | – | ? | ? | 7.9µM | – | 10µM | 21µM | 16µM | ?
Cc1cc(C)c(S(=O)(=O)N2CCCOC2CNC(=O)C(=O)NCCC2=CCCCC2)c(C)c1 (centres undefined) | – | – | – | – | – | · | · | · | ·
COc1cccc(-c2csc(NC3OC(=O)c4c3ccc(OC)c4OC)n2)c1 (centres undefined) | ? | – | ? | 11µM | – | 21µM | – | ? | –
CC1CCN(c2nn3c(=O)c(C(=O)NCCCOC(C)C)cnc3s2)CC1 | – | – | ? | ? | – | · | · | · | ·
CN(C)S(=O)(=O)Oc1ccsc1C(=O)Nc1ccc(C(F)(F)F)cc1 | ? | – | – | – | – | · | · | · | ·
CCCCN1C(=O)C(=O)N(CC(=O)Nc2sc(C)c(CC)c2C(=O)OCC)C1=O | – | – | – | ? | – | · | · | · | ·
C=CCNc1ncnc2c1ncn2C1OC(CO)C(O)C1O (centres undefined) | – | – | ? | 10µM | 7.94µM | 10.3µM | ? | – | –
COc1ccc(Cl)cc1NC(=O)CSc1nnc(Cc2ccc(C)cc2)c(=O)[nH]1 | – | – | – | 8.91µM | – | 20.6µM | ? | – | –
CCOC(=O)c1cccc(NC(=O)/C=C/c2cccc([N+](=O)[O-])c2)c1 | – | – | · | – | – | · | · | · | ·
CC(C)(C)c1ccc(/C=C/C(=O)O)s1 | – | – | ? | – | – | · | · | · | ·
FC(F)(F)c1ccccc1Cc1c(-c2ccccc2)nc2ccc(Cl)cn12 | – | · | · | 16µM | – | ? | – | – | –
CCc1ccc(OCC(=O)Nc2ccc(-c3cc4ccccc4oc3=O)c(OC)c2)cc1 | – | – | – | ? | – | ? | – | – | –
CC(C)C[C@H]1CN([C@@H](CC(C)C)CN2CCCC2CN2C(=S)NC[C@@H]2Cc2ccc(O)cc2)C(=S)N1CCc1ccccc1 (some centres undefined) | – | – | ? | ? | – | · | · | · | ·
Cc1onc(-c2ccccc2Cl)c1C(=O)Nc1cccc(-c2cn3cccnc3n2)c1 | – | – | – | ? | – | ? | – | – | –
CC1(C)CC(=O)C2=C(C1)N(Cc1ccco1)C(=O)NC2(C(F)(F)F)C(F)(F)F | – | – | – | – | – | · | · | · | ·
SMILES | Nrf2 activator | A549 tox | Nrf2 inh | TGFb SMAD3 inh | HepG2 tox-1 | TGFb CAGA inh | HepG2 tox-2 | CCL64 TGFb inh | TGFb COP inh
CC(OC(=O)Cc1ccc(F)cc1)C(=O)NCc1ccc2c(c1)OCO2 (centres undefined) | – | – | – | ? | – | – | – | – | –
Cc1ccc(C(=O)Nc2ccc(F)cc2)cc1S(=O)(=O)N1CCOCC1 | – | – | · | – | – | · | · | · | ·
O=C(c1ccc(CS(=O)Cc2cccc(Cl)c2)o1)N1CCN(c2ccc(F)cc2)CC1 (centres undefined) | – | · | · | – | – | · | · | · | ·
O=C(NC(c1ccccc1)c1ccc2ccccc2n1)C1CCN(CCOc2ccc(Cl)cc2Cl)CC1 (centres undefined) | – | · | · | 10µM | – | ? | 18.4µM | ? | ?
N=c1n(CCN2CCCCC2)c2ccccc2n1CC(=O)c1cccs1 | – | – | – | ? | – | – | ? | 23µM | –
COc1ccc(-c2cnnc(N/N=C/c3ccc(O)cc3)n2)cc1 | – | – | – | – | – | · | · | · | ·
COc1ccc(/C=C/C(=O)c2ccccc2)cc1Cn1nnc2ccccc21 | – | – | ? | 8.9µM | – | 6.5µM | 23µM | 23µM | –
O=C(NCc1nnc2c(C(F)(F)F)cc(Cl)cn12)c1ccco1 | – | – | – | – | – | · | · | · | ·
O=C(N/N=C/c1sc(=O)[nH]c1-[n+]1ccccc1)c1ccccc1[O-] | – | ? | – | – | – | · | · | · | ·
COc1cccc(-n2cc(CNCc3c(C(=O)N(C)C)nc4ccc(Cl)cn34)cn2)c1 | – | – | – | – | – | · | · | · | ·
COc1ccc(-c2c(C(F)(F)F)[nH]n3c(=O)cc(-c4ccccc4)nc23)cc1 | – | – | – | ? | – | 16µM | 16µM | 8.2µM | –
O=C(N/N=C/c1cc2c(cc1Br)OCO2)c1cc2ccccc2o1 | – | – | – | – | – | · | · | · | ·
COc1cccc(-c2cnc3c(NC=O)cc(-c4cccc(NC(C)=O)c4)cn23)c1 | – | · | · | 7.1µM | – | 5.8µM | ? | 15µM | –
COc1ccc(C2/C=C\CN(C(=O)Nc3ccccc3)CC(=O)N2Cc2ccc(F)cc2)cc1 (centres undefined) | – | – | – | – | – | · | · | · | ·
Clc1cccc(Nc2nc(-c3ccncc3)nc3ccccc23)c1 | – | – | ? | – | – | ? | ? | ? | –
